From PubChem BioAssay
“And” between values parts separate entries of the source, which are not always exact repeats. Equal values may be shown once.

Tests used:
[1] = tested on: Botulinum neurotoxin type F light chain protease (Clostridium botulinum); experiment: Clostridium botulinum type F light chain protease inhibitors, microsphere substrate cleavage, validation (AID 588459); settings: multiplex microsphere protease substrate cleavage assay, flow cytometry; at 10 µM; stronger effect = higher value
[2] = target: Botulinum neurotoxin type A (Clostridium botulinum) (UniProt P0DPI0); experiment: BoNT/A light chain protease inhibitors, biochemical, multiplex microsphere flow cytometry, validation set (AID 588460); settings: at 10 µM, stronger effect = higher value
[3] = target: Lethal factor (Bacillus anthracis) (UniProt P15917); experiment: Bacillus anthracis lethal factor inhibition, microsphere flow cytometry protease assay, validation at 10 µM (AID 588461); settings: multiplex microsphere protease cleavage assay, stronger effect = higher value

Measured: inhibition

Sequence of Botulinum neurotoxin type A (Clostridium botulinum) (P0DPI0 whole entry, looked up): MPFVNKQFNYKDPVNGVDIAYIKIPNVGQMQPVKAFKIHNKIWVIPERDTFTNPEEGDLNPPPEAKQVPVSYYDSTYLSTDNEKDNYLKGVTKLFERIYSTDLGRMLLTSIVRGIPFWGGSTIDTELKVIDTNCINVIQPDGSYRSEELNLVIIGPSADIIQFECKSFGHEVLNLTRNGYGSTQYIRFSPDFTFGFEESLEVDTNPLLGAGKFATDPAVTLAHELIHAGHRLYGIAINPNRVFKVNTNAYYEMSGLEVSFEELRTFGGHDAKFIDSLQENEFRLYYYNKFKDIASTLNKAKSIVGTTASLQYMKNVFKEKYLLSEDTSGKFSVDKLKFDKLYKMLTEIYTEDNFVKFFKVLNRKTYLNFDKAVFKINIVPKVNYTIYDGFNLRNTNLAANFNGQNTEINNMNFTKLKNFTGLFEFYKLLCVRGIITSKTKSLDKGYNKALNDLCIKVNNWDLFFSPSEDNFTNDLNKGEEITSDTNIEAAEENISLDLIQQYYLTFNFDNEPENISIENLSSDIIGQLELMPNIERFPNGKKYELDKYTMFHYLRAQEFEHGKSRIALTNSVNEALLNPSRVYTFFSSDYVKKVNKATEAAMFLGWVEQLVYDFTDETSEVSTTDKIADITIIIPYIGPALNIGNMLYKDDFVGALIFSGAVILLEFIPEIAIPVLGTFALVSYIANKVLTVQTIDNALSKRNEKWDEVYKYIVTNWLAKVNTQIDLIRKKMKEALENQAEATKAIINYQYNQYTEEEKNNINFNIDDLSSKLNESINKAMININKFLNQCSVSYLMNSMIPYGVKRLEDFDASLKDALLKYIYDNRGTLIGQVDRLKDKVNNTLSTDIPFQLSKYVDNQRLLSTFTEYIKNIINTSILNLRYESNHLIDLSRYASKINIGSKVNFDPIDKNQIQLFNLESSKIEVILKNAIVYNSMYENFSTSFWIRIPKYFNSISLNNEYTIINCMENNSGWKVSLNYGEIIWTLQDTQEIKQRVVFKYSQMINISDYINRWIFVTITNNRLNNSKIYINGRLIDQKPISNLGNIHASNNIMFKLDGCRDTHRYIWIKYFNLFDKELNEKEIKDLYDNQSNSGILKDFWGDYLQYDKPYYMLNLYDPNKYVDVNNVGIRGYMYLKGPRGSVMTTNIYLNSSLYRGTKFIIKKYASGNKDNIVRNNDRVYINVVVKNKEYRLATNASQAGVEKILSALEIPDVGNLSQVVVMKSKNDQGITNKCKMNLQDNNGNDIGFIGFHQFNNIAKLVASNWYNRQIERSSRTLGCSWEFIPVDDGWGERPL
Sequence of Lethal factor (Bacillus anthracis) (P15917 whole entry, looked up): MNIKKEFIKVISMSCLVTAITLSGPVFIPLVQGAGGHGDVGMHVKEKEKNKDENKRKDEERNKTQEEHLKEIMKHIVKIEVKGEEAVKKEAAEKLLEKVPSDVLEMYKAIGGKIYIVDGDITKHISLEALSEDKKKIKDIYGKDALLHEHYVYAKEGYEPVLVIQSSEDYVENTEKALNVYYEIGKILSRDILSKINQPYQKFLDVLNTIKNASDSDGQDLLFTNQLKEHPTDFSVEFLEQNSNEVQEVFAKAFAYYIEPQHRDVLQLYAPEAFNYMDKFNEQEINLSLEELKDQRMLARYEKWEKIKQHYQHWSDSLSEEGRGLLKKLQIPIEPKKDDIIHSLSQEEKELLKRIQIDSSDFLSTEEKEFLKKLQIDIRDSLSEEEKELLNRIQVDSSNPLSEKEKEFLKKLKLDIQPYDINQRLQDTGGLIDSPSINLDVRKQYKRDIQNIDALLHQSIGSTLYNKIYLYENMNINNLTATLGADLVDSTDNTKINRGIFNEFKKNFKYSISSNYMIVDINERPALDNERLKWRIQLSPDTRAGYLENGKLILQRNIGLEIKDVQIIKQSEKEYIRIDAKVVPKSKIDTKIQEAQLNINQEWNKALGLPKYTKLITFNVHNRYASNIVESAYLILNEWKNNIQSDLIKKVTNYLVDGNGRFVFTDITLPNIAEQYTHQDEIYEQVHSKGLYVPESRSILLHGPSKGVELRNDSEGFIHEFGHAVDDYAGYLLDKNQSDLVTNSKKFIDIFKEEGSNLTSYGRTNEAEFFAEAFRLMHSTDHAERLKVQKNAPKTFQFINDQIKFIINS

CC12CCCCN1CCCc1c2[nH]c2ccccc12 (stereo not drawn)
inactive: [1] -1.1% | [2] -0.2% | [3] -11.1%

O=C1NC(=O)C(c2ccccc2)(c2ccccc2)N1
inactive: [1] 1.3% and 5.2% | [2] -1% and -1.4% | [3] 0.3% and -2.4%

Oc1[nH]c2ccccc2c1N=Nc1ccccc1
inactive: [1] -2.7% | [2] -0.4% | [3] 1.4%

c1ccc2c(c1)CCCC2C1=NCCN1 (stereo not drawn)
inactive: [1] 0.7% | [2] 0.9% | [3] 0.6%

COCCNC(=O)CSc1ccc(Cl)cc1
inactive: [1] 1.8% | [2] 0.7% | [3] 1.4%

O=C1N[C@@H](Cc2cnc[nH]2)C(=O)N2CCC[C@@H]12
inactive: [1] 1.2% | [2] 0.3% | [3] -5.3%

CCOC(=O)C(Cc1cc(C(C)=O)ccc1OC(C)C)C(=O)OCC
inactive: [1] 0.4% | [2] -0.1% | [3] -1.9%

CC(C)Oc1ccc2c(=O)c(-c3ccccc3)coc2c1
inactive: [1] 4.4% | [2] 1.4% | [3] 6.8%

O=C(CC1SC(=O)NC1=O)Nc1ccc(Cl)cc1 (stereo not drawn)
inactive: [1] -1.9% | [2] 0.8% | [3] -0.5%

COC(=O)c1cc(OC)c(OC)c(OC)c1[N+](=O)[O-]
inactive: [1] 1.9% | [2] 0.1% | [3] -0.2%

COc1cc(C2C(C(C)=O)=C(O)C(=O)N2c2ccc(C)cc2)ccc1O (stereo not drawn)
inactive: [1] -1.4% | [2] 0.2% | [3] 0%

COc1ccc(C(C)=O)c2c1OCCO2
inactive: [1] 2.3% | [2] -2.8% | [3] 0.8%

COc1ccc(NC(=S)NCCc2c[nH]c3ccccc23)cc1
inactive: [1] -0.4% | [2] -0.9% | [3] 0.4%

O=C(CCCCC(=O)NC1CCCC1)NC1CCCC1
inactive: [1] 1.5% | [2] 0.2% | [3] -3.4%

Oc1ccc(COCc2ccccc2)c2cccnc12
inactive: [1] -2% | [2] -3.5% | [3] -3.1%

Cc1ccc2c(c1)OC(=O)CC2c1ccccc1 (stereo not drawn)
inactive: [1] -4.2% | [2] -1.1% | [3] -4.4%

CCCCC[C@H](O)/C=C/[C@@H]1[C@@H](C/C=C\CCCC(=O)O)[C@H]2CO[C@@H]1C2
inactive: [1] 0.5% | [2] -0.1% | [3] 3.3%

Cc1ccccc1NC(=O)c1c(C)cc(=O)oc1C
inactive: [1] -0.8% | [2] -0.1% | [3] 1.7%

Cc1ccc2[nH]c3c(c2c1)CN(C)CC3
inactive: [1] -2.8% | [2] -0.7% | [3] -15%

O=C(CC1(O)C(=O)Nc2ccccc21)c1ccccc1O (stereo not drawn)
inactive: [1] 0.6% | [2] -0.8% | [3] -1.4%

O=C(/C=C/c1c[nH]c2ccccc12)c1cccc2ccccc12
inactive: [1] 5.1% | [2] 2.4% | [3] -6.2%

CCCCOc1ccc(CC(=O)NO)cc1
inactive: [1] -1.6% | [2] -0.2% | [3] 0.6%

O=C(Nc1ccccc1)c1ccccc1CCc1ccccc1
inactive: [1] 0.9% | [2] -3.7% | [3] 3.9%

FC(F)(F)c1ccc(-c2noc(CN3CCCN(C4CCCCC4)CC3)n2)cc1
inactive: [1] -2% | [2] -1.4% | [3] -7%

CC1(C)C(=O)OC(/C=C\c2ccccc2)C(C)(C)C1=O (stereo not drawn)
inactive: [1] 1.5% | [2] 0.1% | [3] 4.5%

COc1c2ccoc2nc2c(OC)cccc12
inactive: [1] -3.7% | [2] 0.1% | [3] 3%

O=C1CC(c2ccc(O)cc2)Oc2cc(O)cc(O)c21 (stereo not drawn)
inactive: [1] -2.6% | [2] -1.8% | [3] -0.4%

CC(=O)N1CCn2c3c(c4cc(C)ccc42)CCCC31 (stereo not drawn)
inactive: [1] 3.1% | [2] -0.3% | [3] -2.3%

O=C(CC(NC(=O)OCc1ccccc1)C(=O)O)OCc1ccccc1 (stereo not drawn)
inactive: [1] -3.2% | [2] -2.1% | [3] 2.5%

Oc1ccc(Cl)cc1Cc1cc(Cl)ccc1O
inactive: [1] 10% | [2] 4.5% | [3] 7.7%

NC[C@H]1O[C@H](O[C@H]2[C@H](O)[C@@H](O[C@H]3O[C@H](CO)[C@@H](O)[C@H](N)[C@H]3O)[C@H](N)C[C@@H]2N)[C@H](N)C[C@@H]1O
inactive: [1] 3.4% | [2] -1.1% | [3] -1.8%
